Source: PubChem BioAssay AID504773 (Broad Institute, 2011)
Entries with a potency or affinity are not part of this list. A number with no mark means an inactive call.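 The calls were made as follows: active = polarization signal falls with dose and the fitted half-maximal concentration is at or below ten times the sample's top valid dose; inconclusive = flat curve at 30 to 70% inhibition, or poor fit; inactive = signal rises, flat within 30%, or potency beyond limit.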

biological target: Golgi-associated PDZ and coiled-coil motif-containing protein (Homo sapiens) (UniProt Q9HD26); assay: potency against CAL PDZ-peptide interaction – biochemical, fluorescence polarization, Cerulean-tagged CAL PDZ, cherry-picks, dose response (AID 504773); settings: CAL PDZ-peptide binding, 1 h; series mostly up to 50 µM; activity change, negative = inhibition: at the top concentration;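 also: 0% = DMSO neutral wells and -100% = excess unlabeled competitor peptide wells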

| Structure (SMILES) | activity change, negative = inhibition [%] |
| --- | --- |
| COc1cc(/C=C2\C(=O)NC(=O)N(c3ccccc3)C2=O)c([N+](=O)[O-])cc1OC | 4.94 |
| O=c1[nH]c(CN2CC=C(c3ccccc3)CC2)nc2scc(-c3ccccc3)c12 | 6.71 |
| Cc1cc(C)c(C(=O)N2CCC3(CC2)OCCO3)c(C)c1 | -7.3 |
| COc1cc(C)cc(CN2CC=C(c3ccccc3)CC2)c1O | 9.35 |
| O=C(c1ccc(F)cc1Cl)N1CCC2(CC1)OCCO2 | 20.1 |
| CSC1=NP(=S)(SC)N2CCCC2=C1C#N (stereo unspecified) | 13.6 |
| COc1ccc(CNCCc2c[nH]c3ccccc23)c(OC)c1OC | 8.02 |
| c1ccc2[nH]c(CCNC3CCCCC3)nc2c1 | 7.1 |
| O=C1CN=C(c2ccccc2)c2oc3ccc(Br)cc3c2N1 | 11.9 |
| CC(C)CN1CCN(Cc2cccc3c2OCO3)CC1CCO (stereo unspecified) | 6.14 |
| Cn1c(=O)c2c(nc(-c3ccc(N(CCCl)CCCl)cc3)n2C)n(C)c1=O | 1.8 |
